Test results from PubChem BioAssay (NCATS).
Results with a measured potency or affinity are listed apart. Unmarked numbers belong to inactive results. The rule behind the calls is not given here.

conditions: Ebola virus entry assay, green fluorescence channel
Note: 0% is about no effect.

| Structure (SMILES) | efficacy |
| --- | --- |
| Cc1ccccc1OCC(O)CO (centres undefined) | 25.5% |
| O=C(NC(Cc1cc(=O)[nH]c2ccccc12)C(=O)O)c1ccc(Cl)cc1 (centres undefined) | -33.1% |
| C=CCN1C[C@H](C)N([C@H](c2ccc(C(=O)N(CC)CC)cc2)c2cccc(OC)c2)C[C@H]1C | -18.5% |
| CCn1nc(C(=O)O)c(=O)c2cc3c(cc21)OCO3 | 37.2% |
| O=c1c(C2CC(c3ccc(-c4ccc(Br)cc4)cc3)Cc3ccccc32)c(O)sc2ccccc12 (centres undefined) | 37.1% |
| OC[C@H]1O[C@@H](Oc2ccc(O)cc2)[C@H](O)[C@@H](O)[C@@H]1O | -11.6% |
| CC(=O)c1cc2ccccc2s1 | -31.8% |
| NC(=O)n1c(O)c(C(=O)c2cccs2)c2cc(Cl)ccc21 | 15% |
| C[N+](C)(C)CCCCCC[N+](C)(C)C | -15% |
| COc1ccccc1N1CCN(CCCCNC(=O)c2ccc(-c3ccc(C(C)=O)cc3)cc2)CC1 | 25.2% |
| CN1CCN(c2c(F)cc3c(=O)c(C(=O)O)cn4c3c2SCC4)CC1 | -11.6% |
| CCN(CC)C(=O)[C@@H]1C=C2c3cccc4[nH]cc(c34)C[C@H]2N(C)C1 | 49.3% |
| COc1ccc(C(=O)c2ccccc2)c(O)c1 | 30% |
| CC1(C)O[C@@H]2C[C@H]3[C@@H]4CCC5=CC(=O)C=C[C@]5(C)[C@@H]4[C@@H](O)C[C@]3(C)[C@]2(C(=O)CO)O1 | 50.6% |
| C[C@]12CCC(=O)C=C1CC[C@@H]1[C@@H]2CC[C@]2(C)C(=O)CC[C@@H]12 | 19.1% |
| Cc1ncc(CO)c(CO)c1O | -13.2% |
| CCCCOCCOC(=O)c1cccnc1 | -26.3% |
| COc1ccc2c(c1)c(CC(=O)OC/C=C(\C)CC/C=C(\C)CCC=C(C)C)c(C)n2C(=O)c1ccc(Cl)cc1 | 62.6% |
| Cc1nc([N+](=O)[O-])cn1-c1ccc([N+](=O)[O-])cc1 | -13.8% |
| CC(C)(C)NC[C@H](O)COc1nsnc1N1CCOCC1 | 15.5% |

| Structure (SMILES) | efficacy |
| --- | --- |
| CN(C)[C@@H]1C(=O)C(C(N)=O)=C(O)[C@@]2(O)C(=O)C3=C(O)c4c(O)cccc4C[C@H]3C[C@@H]12 | 167% |
| O=C1OC2(c3ccccc31)c1cc(Br)c(O)c(Br)c1Oc1c2cc(Br)c(O)c1Br | 23.8% |
| O=C1OC(c2ccc(O)c(S(=O)(=O)O)c2)(c2ccc(O)c(S(=O)(=O)O)c2)c2c(Br)c(Br)c(Br)c(Br)c21 | 32.9% |
| CCN(CC)CCNC(=O)c1ccc(N)cc1 | -17.1% |
| CC(C)NNC(=O)c1ccncc1 | -20.5% |
| COc1ccc(Cc2cnc(N)nc2N)cc1OC | -23.5% |
| Cc1ccc(C(C)C)cc2c(C)ccc1-2 | 14% |
| Cc1ccccc1C(=O)Nc1ccc(C(=O)N2CCCC(N(C)C)c3ccccc32)cc1 (centres undefined) | 11.8% |
| c1ccc2sc(SSc3nc4ccccc4s3)nc2c1 | -14.3% |
| NCCNCCNCCNCCN | -17.9% |
| O=C(O)c1ccc(S(=O)(=O)N(Cl)Cl)cc1 | -27.5% |
| CN1C(=O)NC(=O)C(C)(C2=CCCCC2)C1=O (centres undefined) | 10.3% |
| C#C[C@]1(O)CC[C@H]2[C@@H]3CCc4cc(OC5CCCC5)ccc4[C@H]3CC[C@@]21C | 57.3% |
| CN1CC[C@]23c4c5ccc(O)c4O[C@H]2[C@@H](O)C=C[C@H]3[C@H]1C5 | 19.5% |
| CCCCC/C=C\C/C=C\C/C=C\C/C=C\CCCC(=O)NCC(=O)O | -13.8% |
| CCC(C)(C)c1ccc(O)cc1 | 13.1% |
| C/C(=C(\CCO)SS/C(CCO)=C(\C)N(C=O)Cc1cnc(C)nc1N)N(C=O)Cc1cnc(C)nc1N | -13% |
| C/C=C1\[C@H]2C=C(C)C[C@]1(N)c1ccc(=O)[nH]c1C2 | 25.8% |
| CCc1cc2c(s1)-n1c(C)nnc1CN=C2c1ccccc1Cl | 22% |
